Measurements as given in PubChem BioAssay (EPA / NIEHS).
Several values for one entry are separate records, joined by “and”; a condition that tells them apart may be missing. Identical values can stand only once. Results filed as inconclusive are left out. Where a structure was tested more than once in an assay, its records may differ in their call. Activity calls are given as the source filed them. How the source made its calls: active means hit-call score of the fitted dose curve at least 0.9, where 1 is the maximum; inconclusive means response in the unintended direction; inactive means score below 0.9.

Columns and labels:
[1] = biological target: Cellular tumor antigen p53 (Homo sapiens) (UniProt P04637); experiment: TOX21_p53_BLA_p2_ratio: Tox21 HCT-116 p53 Agonism Beta-lactamase Assay, Ratio, Phase 2 (AID 2283592)
How it was run: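 First, HCT116 reporter cells settle for 5 h at 37C. Next, DMSO compound solutions are pinned in (217-fold dilution) and left 16 h. Finally, CCF4-AM substrate is loaded 2 h at room temperature and the 460/530 nm ratio read.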

[2] = TOX21_p53_BLA_p3_viability: Viability Assessment in the Tox21 HCT-116 p53 Agonism Beta-lactamase Assay, Phase 3 (AID 2283593);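 further: cells exposed to compound for 16 h before reading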
How it was run: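 Cellular ATP was quantified by CellTiter-Glo luminescence, read after 30 min at room temperature. Beforehand, HCT116 cells (4000/well) received compound 5 h post-seeding, 217-fold diluted from DMSO, then incubated 16 h at 37C.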

[3] = biological target: Cellular tumor antigen p53 (Homo sapiens) (UniProt P04637); experiment: TOX21_p53_BLA_p3_ratio: Tox21 HCT-116 p53 Agonism Beta-lactamase Assay, Ratio, Phase 3 (AID 2283596)
How it was run: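 Cells were seeded at 4000/well, rested 5 h at 37C, then dosed with DMSO compound solutions (217-fold dilution) for 16 h. CCF4-AM substrate was loaded for 2 h at room temperature, and the 460/530 nm emission ratio was fitted for gain of signal versus DMSO.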

[4] = TOX21_p53_BLA_p4_viability: Viability Assessment in the Tox21 HCT-116 p53 Agonism Beta-lactamase Assay, Phase 4 (AID 2283597);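 further: hits lower the luminescence signal meaning cytotoxicity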
How it was run: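 4000 HCT116 cells per well; 5 h attachment; compounds from DMSO, 217-fold dilution; 16 h at 37C. Then CCF4-AM, 2 h RT, followed by CellTiter-Glo, 30 min RT, luminescence. Decrease = cytotoxicity.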

[5] = biological target: Cellular tumor antigen p53 (Homo sapiens) (UniProt P04637); experiment: TOX21_p53_BLA_p5_ratio: Tox21 HCT-116 p53 Agonism Beta-lactamase Assay, Ratio, Phase 5 (AID 2283599)
How it was run: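 Beta-lactamase reporter ratio (blue 460 nm over green 530 nm, 405 nm excitation) after 2 h CCF4-AM loading, in HCT-116 cells exposed 16 h at 37 C to compounds pinned at 217-fold dilution. Increases relative to DMSO baseline scored.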

[6] = biological target: Cellular tumor antigen p53 (Homo sapiens) (UniProt P04637); experiment: TOX21_p53_BLA_p4_ratio: Tox21 HCT-116 p53 Agonism Beta-lactamase Assay, Ratio, Phase 4 (AID 2283601)
How it was run: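 Signal is the blue/green (460nm/530nm) ratio of cleaved versus uncleaved CCF4-AM substrate, read after 2 h substrate loading. Cells were HCT116 carrying the p53-responsive beta-lactamase reporter, dosed 16 h at 37C, 5% CO2; CellTiter-Glo measured in parallel.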

[7] = TOX21_p53_BLA_p5_viability: Viability Assessment in the Tox21 HCT-116 p53 Agonism Beta-lactamase Assay, Phase 5 (AID 2283600)
How it was run: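 Decreased CellTiter-Glo luminescence denotes lost viability. Exposure: 16 h at 37C, 5% CO2, with compounds from DMSO stocks diluted 217-fold in wells of 4000 cells.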

[8] = ACEA_ER_AUC_viability: ACEA Biosciences xCELLigence Real-Time Cell Analysis on Estrogen Receptor Agonism for Viability (AID 2283782);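 further: hit means loss of impedance signal meaning reduced cell growth or viability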
How it was run: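 Viability endpoint: reduced impedance area under the curve relative to DMSO, recorded by real-time electrode sensing over ~80 h of continuous exposure. Duplicate plates of T47D in hormone-depleted medium; eight concentrations, 1:4 dilutions, 100 uM maximum.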

[9] = TOX21_TRB_BLA_Antagonist_Followup_viability: Viability Assessment in the Tox21 Thyroid Hormone Receptor beta Antagonism Beta-lactamase (BLA) Follow-Up Assay (AID 2283961)
How it was run: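 HEK293T cells with GAL4-human TRβ LBD and UAS-bla reporter, 3,000 cells/well in 2% charcoal-stripped FBS medium; 11-point concentrations in triplicate, 18 h at 37C. Viability from ATP by CellTiter-Glo luminescence, 30 min RT, same plates.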

[10] = TOX21_TR_RXR_BLA_Antagonist_Followup_viability: Viability Assessment in the Tox21 Thyroid Hormone Receptor beta Retinoid X Receptor alpha (RXRa) Antagonism Beta-lactamase (BLA) Follow-Up Assay (AID 2283979)
How it was run: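 Follow-up compounds (11 concentrations, triplicate) were incubated 16 h at 37C/5% CO2 with HEK293T RXRa-bla cells seeded at 2,500/well in charcoal-stripped-serum medium. ATP content by CellTiter-Glo luminescence gave viability; curves fitted in both directions against DMSO.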

Chain of Cellular tumor antigen p53 (Homo sapiens) (P04637 whole entry, looked up): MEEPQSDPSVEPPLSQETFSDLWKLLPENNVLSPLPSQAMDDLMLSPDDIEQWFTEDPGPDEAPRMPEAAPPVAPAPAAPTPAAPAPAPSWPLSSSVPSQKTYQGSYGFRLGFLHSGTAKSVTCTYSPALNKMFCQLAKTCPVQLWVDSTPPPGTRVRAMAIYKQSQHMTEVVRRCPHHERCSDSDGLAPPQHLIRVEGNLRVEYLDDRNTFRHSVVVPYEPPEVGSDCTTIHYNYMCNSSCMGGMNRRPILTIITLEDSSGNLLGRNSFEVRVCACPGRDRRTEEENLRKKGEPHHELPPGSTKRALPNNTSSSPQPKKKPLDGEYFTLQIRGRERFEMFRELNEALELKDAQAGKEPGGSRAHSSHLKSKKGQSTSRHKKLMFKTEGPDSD

| Compound | outcome [1] | outcome [2] | outcome [3] | outcome [4] | outcome [5] | outcome [6] | outcome [7] | outcome [8] | AC50 [1] | AC50 [3] | AC50 [6] | outcome [9] | outcome [10] |
| --- | --- | --- | --- | --- | --- | --- | --- | --- | --- | --- | --- | --- | --- |
| CN1C[C@@H]2C[C@H]1CN2c1cc2c(cc1F)c(=O)c(C(=O)O)cn2C1CC1 | inactive | inactive | inactive | inactive | inactive | inactive |  |  |  |  |  |  |  |
| CC(C)=C1CC[C@@H](C)CC1=O | inactive | inactive | inactive | inactive | inactive | inactive |  |  |  |  |  |  |  |
| c1cnc2c(n1)CCCC2 | inactive | inactive | inactive | inactive | inactive | inactive |  |  |  |  |  |  |  |
| N[C@@H](Cc1cc(I)c(O)c(I)c1)C(=O)O | inactive | inactive | inactive | inactive | inactive | inactive |  |  |  |  |  |  |  |
| COc1ccc(-c2noc(CC(=O)O)c2-c2ccc(OC)cc2)cc1 | inactive | inactive | inactive | inactive | inactive | inactive | inactive |  |  |  |  |  |  |
| CC(CO)Oc1ccccc1 (stereo not given) | inactive | inactive | inactive | inactive | inactive | inactive |  |  |  |  |  |  |  |
| Cc1ccc(C(=O)C(C)CN2CCCCC2)cc1 (stereo not given) | inactive | inactive | inactive | inactive | inactive | inactive | inactive |  |  |  |  |  |  |
| CCOC(=O)COc1ccc(C)cc1 | inactive | inactive | inactive | inactive | inactive | inactive | inactive | inactive |  |  |  |  |  |
| Cc1cc(C2CCCCC2)n(O)c(=O)c1 | inactive | inactive | inactive | inactive | inactive | inactive |  |  |  |  |  |  |  |
| CC(=O)[C@]1(O)Cc2c(O)c3c(c(O)c2[C@@H](O[C@H]2C[C@H](N)[C@H](O)[C@H](C)O2)C1)C(=O)c1c(O)cccc1C3=O |  | inactive |  | inactive | inactive | inactive | inactive |  | 346 nM (active) and 263 nM (active) | 222 nM (active) and 212 nM (active) | 571 nM (active) |  |  |
| C[C@@H]1C[C@H]2[C@@H]3C[C@H](F)C4=CC(=O)C=C[C@]4(C)[C@@]3(Cl)[C@@H](O)C[C@]2(C)[C@H]1C(=O)COC(=O)C(C)(C)C | inactive | inactive | inactive | inactive | inactive | inactive |  |  |  |  |  |  |  |
| Oc1ccc(OCc2ccccc2)cc1 |  | inactive |  | inactive | inactive |  | inactive |  | 25.1 µM (active) and 9.17 µM (active) | 25.7 µM (active) and 10.9 µM (active) |  | inactive | inactive |
